Measured values reported in PubChem BioAssay (NCI).
The panel holds about 79,000 compounds, 15% with a hit somewhere; the sample as a whole holds those more often. A number with no mark means an inactive call. The source made the active and inactive calls. Cut-off read from the data, not from the text of the source: active = growth inhibition above about 70%; inactive = the rest.

assay: NCI Yeast Anticancer Drug Screen. Data for the sgs1 mgt1 strain (AID 161);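 note: 0% = growth of cultures given vehicle only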; settings: S. cerevisiae sgs1 mgt1 strain, at 50.0 µM, stronger effect = higher value
Method in brief: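 Mutant yeast exposed to compound; growth scored against vehicle-only wells.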

SMILES	growth inhibition
OC(c1ccccc1)C(CN1CCCCC1)c1ccccc1 (stereo not given)	24.9%
c1ccc(CSc2ccc3ccccc3c2)cc1	-13.5%
CC1(C(=O)O)CCCC2(C)c3ccc(O)cc3CCC12 (stereo not given)	61.2%
CCC(=O)C1(N2CCOCC2)CCN(CCCC(=O)c2ccc(F)cc2)CC1	-1.75%
CC(C)C(C(N)=O)C(C)C	-3.65%
CCCCCCCCCCCCCCCCOc1ccc(-c2cc(=O)n(C)n2C)cc1OC	-9.3%
O=C1OC(c2ccc([N+](=O)[O-])cc2)=N/C1=C\c1ccc(Cl)c(Cl)c1	43.6%
CCc1cc2c(Nc3ccccc3)c3c(nc2s1)CCCC3	-8.75%
CCOC(=O)c1c2ccc(/C=C/c3ccccn3)ccc-2c(C(=O)OCC)c1N	-1%
CN(C)CCCNc1nc(Cl)nc2nc(-c3ccccc3)c(-c3ccccc3)nc12	60.5%
OCC1C2C=CC1CC2 (stereo not given)	15.2%
O=c1[nH]c(=O)c2nc[nH]c(=O)c2[nH]1	-4.2%
Cc1cc(C)[n+](C)c(/C=C\c2ccccc2Cl)n1	10.6%
O=C(CSc1cc(Cl)c(Cl)cc1Cl)Nc1cccc(Cl)c1	6.3%
Cn1cc(C(=O)c2ccccc2)c2ccccc2c1=O	23.8%
O=C1CC23CC(=O)CC2(C1)c1ccccc1C3=O (stereo not given)	4.65%
O=C1C(=O)c2ccccc2C(O)=C1c1ccccc1	47.2%
CC(=O)Nc1ccc(S(=O)(=O)NCCC(=O)O)cc1	2.45%
C[N+]1(C)CCN(S(=O)(=O)c2ccccc2)c2ccccc21	-4.35%
CCc1ccc(-c2c(-c3ccccc3)c(-c3ccccc3)c(-c3ccccc3)c(-c3ccccc3)c2-c2ccccc2)cc1	21.9%

SMILES	growth inhibition
CCOc1ccccc1NC(=O)Nc1ccccc1Cl	23.1%
Cc1ccc(CNc2ccccc2)cc1	27.3%
NC(N)=NS(=O)(=O)c1ccc(Nc2c3ccccc3nc3c(C(=O)N4CCN(CCO)CC4)cccc23)cc1	2.95%
CC(=O)NC(Cc1ccc(C)cc1)C(=O)O (stereo not given)	20.1%
CNC(=O)NC(C)(C)CCCCC(C)(C)NC(=O)NC	28.3%
CC[N+](CC)(CC)CCCC[P+](CC)(CC)CC	8.8%
O=C(CCc1ccccc1)NC(=S)Nc1cc(C(F)(F)F)ccc1Cl	33.5%
CC1(CO)C(O)CCC2(C)C1C(O)CC1CC3CC12CCC3(O)CO (stereo not given)	1.3%
O=C(CN1CCCc2ccccc21)c1ccccc1	4.55%
N=C(N)SCC(=O)c1ccc([N+](=O)[O-])cc1	1.35%
CCCCCCCC(=O)NS(=O)(=O)c1ccccc1	27.8%
CCOC(=O)NC(=O)c1cn(C2OC(COC(=O)CCCCCCCCC(=O)OCC3OC(n4cc(C(=O)NC(=O)OCC)c(=O)[nH]c4=O)C4OC(C)(C)OC34)C3OC(C)(C)OC32)c(=O)[nH]c1=O (stereo not given)	-27.9%
CC1=CC(=O)C(=CN2C(=O)/C(=C\c3cccnc3)NC2=S)C(=O)O1	-18.9%
CCC(C(=O)O)C(C)(C)C (stereo not given)	1.8%
CCOC(=O)[C@H]1Nc2c(cccc2[N+](=O)[O-])[C@H]2OCC[C@@H]12	-0.45%
N#CCCOC(=O)Nc1ccccc1	-6.7%
O=C(O)CNC(=O)C(Cc1ccccc1)NC(=O)CNC(=O)C(CSC(c1ccccc1)c1ccccc1)NC(=O)C(CSC(c1ccccc1)(c1ccccc1)c1ccccc1)NC(=O)OCc1ccccc1 (stereo not given)	23.4%
Cc1ccc(S(=O)(=O)OC(c2ccc(C(OS(=O)(=O)c3ccc(C)cc3)(C(F)(F)F)C(F)(F)F)cc2)(C(F)(F)F)C(F)(F)F)cc1	-17.8%
CC1(C)OC2OC(C3CC3)C(O)C2O1 (stereo not given)	3%
O=C1OC(=O)c2ccc(SCC(O)CCl)c3cccc1c23 (stereo not given)	98.7% (active)

assay: NCI Yeast Anticancer Drug Screen. Data for the cln2 rad14 strain (AID 165);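 note: 0% = growth equal to vehicle treated cultures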; settings: S. cerevisiae cln2 rad14 strain, at 50.0 µM, stronger effect = higher value
Method in brief: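 Test compounds were added to cln2 rad14 yeast cultures; inhibition of growth was then determined by comparison with vehicle treatment.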

SMILES	growth inhibition
OC(c1ccccc1)C(CN1CCCCC1)c1ccccc1 (stereo not given)	-11.8%
c1ccc(CSc2ccc3ccccc3c2)cc1	-51.8%
CC1(C(=O)O)CCCC2(C)c3ccc(O)cc3CCC12 (stereo not given)	-3%
CCC(=O)C1(N2CCOCC2)CCN(CCCC(=O)c2ccc(F)cc2)CC1	1.5%
CC(C)C(C(N)=O)C(C)C	10.7%
CCCCCCCCCCCCCCCCOc1ccc(-c2cc(=O)n(C)n2C)cc1OC	-0.15%
O=C1OC(c2ccc([N+](=O)[O-])cc2)=N/C1=C\c1ccc(Cl)c(Cl)c1	28.1%
CCc1cc2c(Nc3ccccc3)c3c(nc2s1)CCCC3	11.5%
CCOC(=O)c1c2ccc(/C=C/c3ccccn3)ccc-2c(C(=O)OCC)c1N	13%
CN(C)CCCNc1nc(Cl)nc2nc(-c3ccccc3)c(-c3ccccc3)nc12	36%
OCC1C2C=CC1CC2 (stereo not given)	-0.85%
O=c1[nH]c(=O)c2nc[nH]c(=O)c2[nH]1	-3.55%
Cc1cc(C)[n+](C)c(/C=C\c2ccccc2Cl)n1	15.2%
O=C(CSc1cc(Cl)c(Cl)cc1Cl)Nc1cccc(Cl)c1	-12.6%
Cn1cc(C(=O)c2ccccc2)c2ccccc2c1=O	8.25%
O=C1CC23CC(=O)CC2(C1)c1ccccc1C3=O (stereo not given)	6.2%
O=C1C(=O)c2ccccc2C(O)=C1c1ccccc1	7.75%
CC(=O)Nc1ccc(S(=O)(=O)NCCC(=O)O)cc1	4.3%
C[N+]1(C)CCN(S(=O)(=O)c2ccccc2)c2ccccc21	-7.95%
CCc1ccc(-c2c(-c3ccccc3)c(-c3ccccc3)c(-c3ccccc3)c(-c3ccccc3)c2-c2ccccc2)cc1	26.1%

SMILES	growth inhibition
CCOc1ccccc1NC(=O)Nc1ccccc1Cl	-18.3%
Cc1ccc(CNc2ccccc2)cc1	8.8%
NC(N)=NS(=O)(=O)c1ccc(Nc2c3ccccc3nc3c(C(=O)N4CCN(CCO)CC4)cccc23)cc1	22.4%
CC(=O)NC(Cc1ccc(C)cc1)C(=O)O (stereo not given)	-3.5%
CNC(=O)NC(C)(C)CCCCC(C)(C)NC(=O)NC	-16.9%
CC[N+](CC)(CC)CCCC[P+](CC)(CC)CC	9.9%
O=C(CCc1ccccc1)NC(=S)Nc1cc(C(F)(F)F)ccc1Cl	-41.8%
CC1(CO)C(O)CCC2(C)C1C(O)CC1CC3CC12CCC3(O)CO (stereo not given)	-0.8%
O=C(CN1CCCc2ccccc21)c1ccccc1	10.3%
N=C(N)SCC(=O)c1ccc([N+](=O)[O-])cc1	-0.4%
CCCCCCCC(=O)NS(=O)(=O)c1ccccc1	52.2%
CCOC(=O)NC(=O)c1cn(C2OC(COC(=O)CCCCCCCCC(=O)OCC3OC(n4cc(C(=O)NC(=O)OCC)c(=O)[nH]c4=O)C4OC(C)(C)OC34)C3OC(C)(C)OC32)c(=O)[nH]c1=O (stereo not given)	10.9%
CC1=CC(=O)C(=CN2C(=O)/C(=C\c3cccnc3)NC2=S)C(=O)O1	-20.1%
CCC(C(=O)O)C(C)(C)C (stereo not given)	-4.9%
CCOC(=O)[C@H]1Nc2c(cccc2[N+](=O)[O-])[C@H]2OCC[C@@H]12	11.4%
N#CCCOC(=O)Nc1ccccc1	-40.6%
O=C(O)CNC(=O)C(Cc1ccccc1)NC(=O)CNC(=O)C(CSC(c1ccccc1)c1ccccc1)NC(=O)C(CSC(c1ccccc1)(c1ccccc1)c1ccccc1)NC(=O)OCc1ccccc1 (stereo not given)	-17.2%
Cc1ccc(S(=O)(=O)OC(c2ccc(C(OS(=O)(=O)c3ccc(C)cc3)(C(F)(F)F)C(F)(F)F)cc2)(C(F)(F)F)C(F)(F)F)cc1	10.8%
CC1(C)OC2OC(C3CC3)C(O)C2O1 (stereo not given)	-36.1%
O=C1OC(=O)c2ccc(SCC(O)CCl)c3cccc1c23 (stereo not given)	95.8% (active)
